From PubChem
DRD3 antagonist – antagonists of human D3 dopamine receptor | P35462 | D3R cells, DiscoveRx beta-arrestin luminescence, antagonist mode; stronger effect = lower value | max response, negative = inhibition, % | 360,000 compounds, 2.5% hits | AID 652054; in the data active means max response below about -50%; inconclusive means no clear call, values can overlap the other calls; further: on the % scale 0 is the no-effect control and ±100 the full control effect
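Cells expressing the human receptor were seeded at 1500 cells/well, incubated overnight at 37 degrees C in 5% CO2, then exposed to library compounds with dopamine controls for 90 minutes at 37 degrees C before luminescent detection.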
GLP-1R inv ag – GLP-1 receptor (human) inverse agonism; Potency, µM (series often up to 38.3 µM), for inactives: at the top dose activity change, negative = inhibition, actives largely listed as inhibitors; AID 624417; HEK293 GLP-1R CRE-luciferase, luminescence, 24 h; GLP-1R form is constitutively active; 410,000 compounds, 1.6% hits; P43220; further: potency means the concentration at half of the fitted maximal effect; on the % scale 0 is the no-effect control and ±100 the full control effect; nearly all actives have a fitted effect of over 55% in size
Target sequence (P43220 whole entry, looked up): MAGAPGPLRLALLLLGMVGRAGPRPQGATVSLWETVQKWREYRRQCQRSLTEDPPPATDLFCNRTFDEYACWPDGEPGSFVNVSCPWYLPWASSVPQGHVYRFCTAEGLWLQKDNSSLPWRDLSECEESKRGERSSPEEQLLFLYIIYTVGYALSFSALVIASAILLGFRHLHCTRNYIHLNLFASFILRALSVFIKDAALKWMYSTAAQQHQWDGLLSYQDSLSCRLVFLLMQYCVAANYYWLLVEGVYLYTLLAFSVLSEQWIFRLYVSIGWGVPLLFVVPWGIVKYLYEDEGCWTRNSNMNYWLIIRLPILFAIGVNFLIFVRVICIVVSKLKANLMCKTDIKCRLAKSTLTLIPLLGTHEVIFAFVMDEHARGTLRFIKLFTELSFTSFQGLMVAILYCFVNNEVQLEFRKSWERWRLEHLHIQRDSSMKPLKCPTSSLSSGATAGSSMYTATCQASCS
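Assay principle: reduced luminescence from a cAMP-responsive reporter in HEK293 cells co-expressing a constitutively active GLP-1R. Conditions: 24 hr compound incubation, 37 deg C, 5% CO2.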
GLP1R ag – activates the human GLP-1 receptor; P43220; HEK293 GLP-1R CRE-luciferase, luminescence, 4-6 h; cells express a hypersensitive GLP-1R form; Potency, µM (series often up to 45.6 µM), without a hit: top-dose activation, most hits filed as activators; 380,000 compounds, 0.007% hits; further: potency means the concentration at half of the fitted maximal effect; % of control where 0% means no effect
D3 ag – agonists of human D3 dopamine receptor. P35462. D3R DiscoveRx beta-arrestin cells, luminescence, 90 min. max activation, %. 410,000 compounds, 0.58% hits; in the data active means max activation above about 30%; further: 0% is about no effect
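Cells at 1500/well, incubated overnight, then treated with pinned compounds (dopamine as control) for 90 min at 37 degrees C. DiscoveRx reagent added for 30 - 60 minutes at room temperature; luminescence read.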
* = called active by the depositor; u = inconclusive; x = not tested or not shown. Most compounds without a hit are left out; they make up all but 4.3% or so of the library. Unless noted, the call rests on the fitted dose curve; in most records, active means well fitted curve in the direction sought with a large enough effect; inconclusive means small, poorly fitted or top-dose-only effect, or another doubt; inactive means no such curve, though single readings can be large; an effect the other way counts as inactive or inconclusive.

SMILES	DRD3 antagonist	GLP-1R inv ag	GLP1R ag	D3 ag
Cc1oc(-c2ccc(Cl)cc2)nc1CN1CCC(C(=O)NCc2ccco2)CC1	-6.5	-33.1%	27.4%	-21.6
CCc1ccccc1NC(=O)Cn1c(=O)n(CCc2ccccc2)c(=O)c2sc3ccccc3c21	x	4.7%	0.1%	-19.4
CCOC(=O)C1=C(CN2CCN(c3cc(C)ccc3C)CC2)NC(=O)NC1c1ccccc1 (centres undefined)	x	8.91µM*	-1.8%	9.7
NC(N)=N/N=C/c1ccc(Br)cc1	-7.6	5.01µM*	-4.8%	-1.3
COc1ccc(-n2nnnc2C(c2cc3ccccc3o2)N2CCN(C/C=C/c3ccccc3)CC2)cc1 (centres undefined)	-97.5*	u	-1.6%	-20.1
CCN(Cc1nc(-c2ccc(Cl)cc2)no1)CC1CCCO1 (centres undefined)	-0.1	1.26µM*	4.5%	2.3
O=C(CCSc1nc(-c2ccccc2)c(-c2ccccc2)o1)N1CCCCC1	18.1	u	13.2%	8.4
CC1=C(c2cccc(Cl)c2)S(=O)(=O)NC1=NCc1ccccc1C	x	-22.3%	x	11.9
Cc1ccc(S(=O)(=O)NCc2ccc(C(=O)NCCN(Cc3ccccc3)C(C)C)cc2)cc1	-78.7*	u	14.4%	-18.7
CCCCCCCCCOC(=O)C(CC(=O)O)N1CCOCC1 (centres undefined)	-52.1*	-15.7%	1.5%	8.0
Cc1ccc(CN(C(=O)COc2ccc(Br)cc2)c2ccccn2)o1	x	u	x	0.2
CC(C)(C)N1C(=O)[C@H]2[C@@H](c3ccc(Br)cc3)N3C(=O)N(c4ccc(Br)cc4)C(=O)[C@@]3(Cc3ccccc3)[C@H]2C1=O	-4.1	11.2µM*	-5.9%	-27.1
CN(C)c1ccc(-c2ccnc3c2CC(C)(C(=O)Nc2ccc(F)c(Cl)c2)O3)cc1 (centres undefined)	-23.7	14.7%	-5.4%	69.3*
CC1CC1C(=O)OCC(=O)Nc1cccc(Br)c1 (centres undefined)	-22.4	u	7.0%	1.8
O=C(CSCC(=O)N1CCCCC1)Nc1nc(-c2ccccc2)c(-c2ccccc2)s1	-51.2*	5.62µM*	-2.9%	-11.6
C[C@@H]1COC(=O)[C@H](Cc2ccc(F)cc2)C/C=C\C[C@@H](CC(=O)NCCO)C(=O)N1	9.9	-6.8%	2.2%	36.8*
CC(C)c1nnc(NC(=O)c2nc(S(=O)(=O)Cc3ccccc3)ncc2Cl)s1	-64.2*	u	-5.0%	-23.6
CCN(CC)CCCNC(=O)C(C)Sc1nc(-c2ccccc2)cc(C(F)(F)F)n1 (centres undefined)	-14.4	2.82µM*	8.6%	-10.6
Cc1cc(C)n2cc(CSc3nnc(N)s3)nc2n1	-53.2*	27.8%	-0.2%	0.7
Cc1oc(-c2cccc(Cl)c2)nc1CSc1nncn2c1cc1occc12	x	11.2%	x	-7.5
Cc1ccc(CS(=O)(=O)c2ncc(Cl)c(C(=O)Nc3nc4ccc(C)cc4s3)n2)cc1	x	-27.2%	x	-13.1
Cn1c(=O)c(NC2CCCCC2)c2c3c(cccc31)C(=O)c1ccccc1-2	-2.5	10µM*	-1.8%	-2.6
CN(C)C/C=C(/c1ccc(Br)cc1)c1cccnc1	-104.8*	u	-0.6%	-88.3
CC(C)n1cnc2c(N(C)c3ccccc3)nc(N(CCN(C)C)Cc3ccccc3)nc21	-69.8*	u	6.7%	-43.8
Cc1cc(C)cc(-n2ccn(Cc3ccc(F)cc3)c(=O)c2=O)c1	x	-7.1%	x	-9.9
SMILES	DRD3 antagonist	GLP-1R inv ag	GLP1R ag	D3 ag
COc1ccc(CCNCC(=O)Nc2ccc(C)c(S(=O)(=O)N(C)C)c2)cc1	-52.0*	-24.6%	1.1%	-19.9
Cc1ccccc1Cn1nc(C)c(NC(=O)c2noc3c2CC(C(C)(C)C)CC3)c1C (centres undefined)	3.5	10µM*	7.0%	33.7*
Cc1c(N=Cc2c(O)n(C)c(=O)c3ccccc23)c(=O)n(-c2ccccc2)n1C	42.2	0.1%	4.4%	32.8*
CC(=O)OCc1cc(-c2nn(C)c(=O)c3ccccc23)ccc1C	-5.3	13.2%	13.2%	-1.6
Cc1cc(NC(=O)c2ccccc2F)ccc1-c1nc2ccccc2s1	x	9.2%	x	-10.3
CCCOc1ccc(Oc2nc(NC)nc(N3CCOCC3)n2)nn1	x	9.2%	x	15.1
Cc1ccc2nc(-c3cc(NC(=O)/C=C/c4ccccc4)ccc3Cl)oc2c1	x	-23.4%	x	-9.8
CCOC(=O)C1CCN(CCC(=O)Nc2cccc(Cl)c2)CC1	-55.6*	-25.5%	-4.3%	-4.8
Cn1c(CCCNC(=O)c2cccs2)nc2ccccc21	-1.9	-0.1%	-2.1%	-13.4
COc1ccc(/C=C/C(=O)O)cc1S(=O)(=O)NCc1ccccc1	-17.4	4.8%	-0.3%	35.5*
O=C1[C@H]2[C@@H](c3ccc(C(F)(F)F)cc3)N[C@]3(CCCN(Cc4ccc(F)cc4)C3=O)[C@H]2C(=O)N1Cc1ccccc1	7.1	8.91µM*	-6.4%	2.1
COCC(C)NC(=O)c1cc2c(=O)n3cccc(C)c3nc2s1 (centres undefined)	x	52.0%	x	-7.3
Cc1ccc2c(c1)NC(=O)C(CC(=O)Nc1ccccc1Cl)O2 (centres undefined)	x	2.2%	x	-5.8
Cc1oc(-c2ccc(Cl)cc2)nc1CSc1nnc(C)n2c1cc1sccc12	x	6.0%	x	-16.7
CCNc1nc(SCC(=O)Nc2ccc(Cl)c(Cl)c2)nc(N(C)C)n1	-14.2	4.2%	16.8%	-0.8
CCN(C(=O)CC(C)C)c1nnc(Cn2nnc3ccccc32)s1	-0.6	40.4%	10.8%	25.2
CS(=O)(=O)N1CCCCC1c1cc(C(=O)NCc2ccc(F)cc2)no1 (centres undefined)	-87.8*	29.4%	-0.4%	-12.8
CC(C(=O)c1ccccc1)[n+]1cccc(Br)c1 (centres undefined)	-71.4*	7.6%	-0.4%	-5.4
COc1ccc(CCNc2ncnc3onc(C)c23)c(OC)c1	x	8.5%	x	9.9
COc1ccc(C(CNS(=O)(=O)c2ccc(NC(C)=O)c(OC)c2)N2CCCC2)cc1 (centres undefined)	-53.9*	-16.6%	8.4%	-2.0
CC(CN1CCCC1)OC(=O)c1ccc(Cl)cc1 (centres undefined)	-53.8*	5.9%	6.9%	-24.8
CC1CCN(CCOc2ccccc2-c2ccccc2)CC1	u	-20.8%	-2.1%	-29.5
CC(CC(=O)Nc1ccc(F)cc1)S(=O)(=O)c1cc2c3c(c1)CCN3C(=O)CC2 (centres undefined)	x	0.4%	x	-10.2
CCOc1ccc(N2CC(c3nc4ccccc4n3CCCOc3ccccc3)CC2=O)cc1 (centres undefined)	x	u	x	-0.9
CC1(C)C([N+](=O)[O-])C(c2ccc(Cl)cc2)NC(c2ccc(Cl)cc2)C1[N+](=O)[O-] (centres undefined)	-20.7	10µM*	-4.8%	-5.0
SMILES	DRD3 antagonist	GLP-1R inv ag	GLP1R ag	D3 ag
CCOc1ccccc1NC(=O)C(=O)/C=C(\O)c1cc(OC)ccc1OC	-52.8*	-1.5%	-6.3%	0.9
CCN(CC)CCNC(=O)c1ccc(NS(C)(=O)=O)cc1	x	x	-5.4%	-3.1
Cc1ccc(Cl)cc1-c1cc(C(=O)Nc2ccc(F)cc2)[nH]n1	-85.1*	u	-0.2%	-18.5
CN1CCc2nc(SCC(=O)Nc3ccc(OC(F)(F)F)cc3)c(C#N)c(-c3cccs3)c2C1	u	u	-0.1%	-9.5
O=S1(=O)CC(N2CCN(CC3CC3)CC2)CN1Cc1ccc(F)cc1 (centres undefined)	-8.7	u	-0.6%	-8.5
CCn1c(SCC(=O)c2cc(C)n(-c3ccc(C(=O)OC)cc3)c2C)nnc1-c1cccnc1	-22.1	11.2µM*	-1.8%	5.3
COCCCNC(=S)N/N=C/c1ccc(O)cc1O	-4.8	31.9%	12.6%	32.0*
